Experimental data from PubChem BioAssay (EPA / NIEHS).
Active and inactive are the calls of the source. The calls were made as follows: active = hit-call score of the fitted dose curve at least 0.9, where 1 is the maximum; inactive = score below 0.9.

Tests used:
Settings in all cases: mRNA level, 48 h; actives raise or lower the signal
[1] = read-out: Apolipoprotein A-V (APOA5) gene, APOA5 (gene 116519); test: LTEA_HepaRG_APOA5: Life Technologies and Expression Analysis (LTEA) Assay for Apolipoprotein A-V (APOA5) gene using HepaRG (AID 2283474)
In short: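 HepaRG, 48 h chemical exposure in serum-free induction medium, 8-pt half-log series (top 100 uM), 0.5% DMSO vehicle, duplicates. Readout: APOA5 mRNA by qRT-PCR, housekeeping-normalized; bidirectional fit vs DMSO baseline.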

[2] = read-out: Bcl-2 (BID) gene, BID (gene 637); test: LTEA_HepaRG_BID: Life Technologies and Expression Analysis (LTEA) Assay for Bcl-2 (BID) gene using HepaRG (AID 2283476)
In short: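 Transcript levels of BID, measured by qRT-PCR and normalized to three housekeeping genes, were fitted bidirectionally against DMSO controls. Cells were HepaRG, dosed 48 h at up to 100 uM.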

Caspase-3 (Homo sapiens) = Caspase-3 (Homo sapiens) (UniProt P42574); test: LTEA_HepaRG_CASP3: Life Technologies and Expression Analysis (LTEA) Assay for cysteine-aspartic acid protease (CASP3) using HepaRG (AID 2283477)
Caspase-3 (Homo sapiens), sequence (P42574 whole entry, looked up): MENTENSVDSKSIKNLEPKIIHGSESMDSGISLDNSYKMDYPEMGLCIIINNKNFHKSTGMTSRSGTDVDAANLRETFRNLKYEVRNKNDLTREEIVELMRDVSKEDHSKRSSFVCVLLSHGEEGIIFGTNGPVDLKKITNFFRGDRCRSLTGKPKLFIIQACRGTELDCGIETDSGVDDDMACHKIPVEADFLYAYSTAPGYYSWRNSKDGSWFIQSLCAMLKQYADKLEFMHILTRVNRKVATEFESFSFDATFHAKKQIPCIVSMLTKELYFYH
In short: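 HepaRG, 48 h exposure, 8 conc. (top 100 uM, half-log steps, duplicate), 0.5% DMSO vehicle; qRT-PCR of CASP3 transcript, housekeeping-normalised (ACTB/GAPDH/POLR2A); bidirectional curve fit vs DMSO baseline.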

[3] = read-out: Cytochrome P450 (CYP24A1), CYP24A1 (gene 1591); test: LTEA_HepaRG_CYP24A1: Life Technologies and Expression Analysis (LTEA) Assay for Cytochrome P450 (CYP24A1) using HepaRG (AID 2283478)
In short: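 qRT-PCR read-out: CYP24A1 transcript levels normalized to three housekeeping genes, bidirectional curve fits against 0.5% DMSO baseline. Human HepaRG cells treated 48 h with chemicals at eight concentrations from 100 uM in half-log steps.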

[4] = read-out: Cytochrome P450 (CYP1A2), CYP1A2 (gene 1544); test: LTEA_HepaRG_CYP1A2: Life Technologies and Expression Analysis (LTEA) Assay for Cytochrome P450 (CYP1A2) using HepaRG (AID 2283479)
In short: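 HepaRG, 48 h exposure, top 100 uM, half-log 8-pt, 0.5% DMSO vehicle, duplicates. Readout: TaqMan qRT-PCR of CYP1A2 mRNA, housekeeping-normalized (ACTB/GAPDH/POLR2A). Gain/loss fit relative to DMSO baseline.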

[5] = read-out: cysteine-aspartic acid protease (CASP8), CASP8 (gene 841); test: LTEA_HepaRG_CASP8: Life Technologies and Expression Analysis (LTEA) Assay for cysteine-aspartic acid protease (CASP8) using HepaRG (AID 2283480)
In short: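 Differentiated HepaRG cells in serum-free induction medium, 48 h exposure, eight-point half-log series from 100 uM in 0.5% DMSO, duplicates. CASP8 mRNA by qRT-PCR, normalized to ACTB, GAPDH, POLR2A; bidirectional fit versus DMSO.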

[6] = read-out: Cytochrome P450 2C19 (Homo sapiens) (UniProt P33261); test: LTEA_HepaRG_CYP2C19: Life Technologies and Expression Analysis (LTEA) Assay for CYP2C19 using HepaRG (AID 2283482)
In short: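 HepaRG, 48 h chemical exposure, 8-pt half-log series from 100 uM in 0.5% DMSO, duplicates. Readout: CYP2C19 mRNA by TaqMan qRT-PCR, housekeeping-normalized. Bidirectional fit vs DMSO baseline; phenobarbital 1mM as induction control.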

[7] = read-out: Apoptosis regulator Bcl-2 (Homo sapiens) (UniProt P10415); test: LTEA_HepaRG_BCL2: Life Technologies and Expression Analysis (LTEA) Assay for Bcl-2 gene using HepaRG (AID 2283475)
In short: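 HepaRG, plated 48 h then switched to serum-free induction medium; dosed 48 h, 8 conc. (max 100 uM, half-log steps), duplicate, 0.5% DMSO. Lysis in RLT, RNA isolated, TaqMan qRT-PCR for BCL2; ACTB/GAPDH/POLR2A normalisation; bidirectional fit vs DMSO.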

[8] = read-out: Cytochrome P450 (CYP2B6), CYP2B6 (gene 1555); test: LTEA_HepaRG_CYP2B6: Life Technologies and Expression Analysis (LTEA) Assay for Cytochrome P450 (CYP2B6) using HepaRG (AID 2283481)
In short: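 Read-out is CYP2B6 mRNA by TaqMan qRT-PCR, normalized to three housekeeping genes and fitted bidirectionally against 0.5% DMSO baseline. Human HepaRG cells received test chemicals for 48 h, top concentration 100 uM, half-log dilutions.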

Cytochrome P450 2C19 (Homo sapiens), sequence (P33261 whole entry, looked up): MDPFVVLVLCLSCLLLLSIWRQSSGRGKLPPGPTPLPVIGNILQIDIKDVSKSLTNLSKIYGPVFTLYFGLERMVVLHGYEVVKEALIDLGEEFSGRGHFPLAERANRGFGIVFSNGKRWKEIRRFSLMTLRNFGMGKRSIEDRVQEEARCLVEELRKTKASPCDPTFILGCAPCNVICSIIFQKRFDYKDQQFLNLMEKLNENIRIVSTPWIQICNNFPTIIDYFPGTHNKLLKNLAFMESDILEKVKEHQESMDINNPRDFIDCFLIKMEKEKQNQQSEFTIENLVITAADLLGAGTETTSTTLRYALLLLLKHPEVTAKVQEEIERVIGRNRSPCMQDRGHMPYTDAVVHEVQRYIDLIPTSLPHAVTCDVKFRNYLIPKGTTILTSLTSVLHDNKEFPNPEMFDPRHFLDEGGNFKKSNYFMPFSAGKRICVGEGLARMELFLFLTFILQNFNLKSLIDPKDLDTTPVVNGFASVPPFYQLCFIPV
Apoptosis regulator Bcl-2 (Homo sapiens), sequence (P10415 whole entry, looked up): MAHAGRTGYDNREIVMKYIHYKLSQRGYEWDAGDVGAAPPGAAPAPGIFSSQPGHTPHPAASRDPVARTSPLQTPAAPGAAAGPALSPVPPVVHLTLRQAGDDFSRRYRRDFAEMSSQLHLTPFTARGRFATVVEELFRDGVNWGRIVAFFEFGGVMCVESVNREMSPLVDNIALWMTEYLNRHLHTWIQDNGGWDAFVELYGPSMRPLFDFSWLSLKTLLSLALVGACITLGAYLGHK

Compound	outcome [1]	outcome [2]	outcome (Caspase-3 (Homo sapiens))	outcome [3]	outcome [4]	outcome [5]	outcome [6]	outcome [7]	AC50 [4]	AC50 [6]	AC50 [1]	AC50 [8]	AC50 [2]	AC50 [3]
ClC(Cl)c1ccccc1	inactive	inactive	inactive	inactive	inactive	inactive	inactive							
Cc1ccc(O)cc1C	inactive	inactive	inactive			inactive		inactive						
Nc1cc2c3c(c1)C(c1ccccc1)=N[C@@H](NC(=O)c1cccnc1)C(=O)N3CC2	inactive	inactive	inactive	inactive		inactive			50 µM (active)	9.8 µM (active)				
Cc1ccc([N+](=O)[O-])cc1C	inactive	inactive	inactive	inactive	inactive	inactive	inactive							
ClC1=C(Cl)C2(Cl)C3C(Cl)C(Cl)CC3C1(Cl)C2(Cl)Cl (stereo not drawn)		inactive	inactive	inactive	inactive	inactive				2.42 µM (active)	50 µM (active)			
[N-]=[N+]=[N-]		inactive	inactive	inactive	inactive	inactive	inactive				50 µM (active)			
CC(C)(C)OOC(C)(C)C	inactive	inactive	inactive	inactive	inactive	inactive	inactive							
Cc1ccc(N)cc1N	inactive	inactive	inactive	inactive		inactive	inactive		21.5 µM (active)			5 µM (active)		
Nc1ccc2ccccc2c1	inactive	inactive	inactive	inactive		inactive			33.1 µM (active)	26.7 µM (active)				
c1cc2c3c(cccc3c1)CC2	inactive	inactive	inactive	inactive	inactive	inactive	inactive							
CCCCN(CCCC)N=O	inactive	inactive	inactive	inactive	inactive	inactive	inactive							
c1nc[nH]n1			inactive			inactive	inactive	inactive	0.109 µM (active)		0.112 µM (active)		0.0897 µM (active)	0.185 µM (active)
CCOc1ccc(C(C)(C)COCc2cccc(Oc3ccccc3)c2)cc1	inactive	inactive	inactive	inactive		inactive			28 µM (active)	4.25 µM (active)				
CCOP(=S)(OCC)SCSCC	inactive	inactive	inactive	inactive	inactive	inactive				11.2 µM (active)				
CCOP(=S)(Oc1ccc([N+](=O)[O-])cc1)c1ccccc1 (stereo not drawn)	inactive	inactive	inactive	inactive		inactive			24.2 µM (active)	6.06 µM (active)				
ClC(Cl)(Cl)c1ccccc1	inactive	inactive	inactive	inactive	inactive	inactive	inactive							
COCCOCCO	inactive	inactive	inactive	inactive	inactive	inactive				2.31 µM (active)				
c1ccc(OP(Oc2ccccc2)Oc2ccccc2)cc1	inactive	inactive	inactive	inactive	inactive	inactive	inactive							
O=[N+]([O-])c1ccc(Cl)c(Cl)c1	inactive	inactive	inactive	inactive		inactive	inactive		1.36 µM (active)					
Nc1ccc(Cl)cc1	inactive	inactive	inactive	inactive		inactive	inactive	inactive	33.4 µM (active)					
CCC1(c2ccccc2)C(=O)N=C(O)NC1=O (stereo not drawn)	inactive	inactive	inactive	inactive	inactive	inactive				63.6 µM (active)				
